# Measured values from PubChem BioAssay (NCI).
# The panel holds about 79,000 compounds, 15% with a hit somewhere; the sample as a whole holds those more often. Unmarked numbers belong to inactive results. Calls of active or inactive are those of the source. No stated cut-off is given here; in the data, active means growth inhibition above about 70%; inactive means the rest.
# Experiments:
# [1] = NCI Yeast Anticancer Drug Screen. Data for the rad52 strain (AID 147);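 further: 0% = growth of vehicle-treated control cultures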; details: S. cerevisiae rad52 mutant growth inhibition, hits give high values
# How it was run: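 Compounds are applied to a genetically defined yeast strain lacking normal DNA damage repair, and inhibition of growth is expressed relative to cultures given vehicle only.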
# [2] = NCI Yeast Anticancer Drug Screen. Data for the wt1 strain (AID 149);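 further: 0% = growth of vehicle-treated wt1 cultures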; details: S. cerevisiae wt1 strain (SPY 50644) growth inhibition, hits give high values
# How it was run: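 Measured: growth of wt1 yeast under compound versus vehicle treatment, reported as inhibition.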
# [3] = NCI Yeast Anticancer Drug Screen. Data for the rad50EPP+ strain (AID 151);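 further: 0% = growth of vehicle-treated control cultures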; details: S. cerevisiae rad50 mutant strain, hits give high values
# How it was run: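 Compounds were applied to the rad50EPP+ yeast strain, which bears a defined DNA repair alteration, and growth inhibition was determined relative to vehicle-treated cultures.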
# [4] = NCI Yeast Anticancer Drug Screen. Data for the rad50 strain (AID 155);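 further: 0% = growth of vehicle-only cultures of the same strain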; details: S. cerevisiae rad50 strain growth inhibition, hits give high values
# How it was run: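 Growth of the mutant yeast was measured after compound exposure and referenced to vehicle-treated cultures.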
# [5] = NCI Yeast Anticancer Drug Screen. Data for the mec2-1 strain (AID 157); details: S. cerevisiae mec2-1 strain, hits give high values
# How it was run: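 Strain: mec2-1 (DNA repair/cell cycle alteration). Compound exposure, then growth measured; inhibition expressed relative to vehicle.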
# [6] = NCI Yeast Anticancer Drug Screen. Data for the rad14 strain (AID 159);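 further: 0% = growth of vehicle-treated control cultures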; details: S. cerevisiae rad14 strain growth inhibition, hits give high values
# How it was run: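 Here, inhibition of yeast growth was measured after compound exposure, using a strain with a genetic defect in DNA damage repair and vehicle-treated cultures as the reference.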
# [7] = NCI Yeast Anticancer Drug Screen. Data for the sgs1 mgt1 strain (AID 161);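 further: 0% = growth of cultures given vehicle only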; details: S. cerevisiae sgs1 mgt1 strain, hits give high values
# How it was run: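 Test agents were incubated with a DNA-repair-mutant yeast strain. Growth was then read and compared against vehicle-treated controls.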
# [8] = NCI Yeast Anticancer Drug Screen. Data for the CLN2oe strain (AID 163);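 further: 0% = growth of vehicle-only control cultures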; details: S. cerevisiae CLN2oe strain, hits give high values
# How it was run: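 Growth of a genetically modified yeast strain is measured after compound exposure and compared with cultures given vehicle alone.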
# [9] = NCI Yeast Anticancer Drug Screen. Data for the cln2 rad14 strain (AID 165);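 further: 0% = growth equal to vehicle treated cultures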; details: S. cerevisiae cln2 rad14 strain, hits give high values
# How it was run: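 Compounds are applied to the cln2 rad14 yeast strain, and growth is then compared with that of vehicle-treated cultures to give inhibition.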
# [10] = NCI Yeast Anticancer Drug Screen. Data for the bub3 strain (AID 167); details: S. cerevisiae bub3 mutant strain, hits give high values
# How it was run: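 Whole-cell yeast assay. The mutant strain was incubated with compounds, and growth inhibition was determined by comparison with vehicle-treated cells.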
# [11] = NCI Yeast Anticancer Drug Screen. Data for the wt2 strain (AID 169);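 further: 0% = growth of vehicle-treated yeast cultures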; details: S. cerevisiae wt2 strain growth inhibition, hits give high values
# How it was run: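 This strain belongs to a panel of yeast strains with defined genetic alterations in DNA damage repair or cell cycle control. Compounds are applied, and growth inhibition is measured against vehicle-treated cultures.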
# [12] = NCI Yeast Anticancer Drug Screen. Data for the mlh1 strain (AID 171);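 further: 0% = growth of vehicle-treated control cultures of the same strain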; details: S. cerevisiae mlh1 strain growth inhibition, hits give high values
# How it was run: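 Growth of the mutant yeast strain after compound exposure, expressed as inhibition relative to vehicle-only controls.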
# [13] = NCI Yeast Anticancer Drug Screen. Data for the sgs1 strain (AID 173);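 further: 0% = growth of vehicle-only control cultures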; details: S. cerevisiae sgs1 mutant, hits give high values
# How it was run: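 Growth of a yeast strain bearing a defined genetic alteration is measured after compound treatment. Inhibition is expressed relative to vehicle-only controls.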
# [14] = NCI Yeast Anticancer Drug Screen. Data for the mlh1 rad18 strain (AID 175); details: S. cerevisiae mlh1 rad18 strain growth inhibition, hits give high values
# How it was run: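 Read-out is yeast growth inhibition, calculated against vehicle-only controls. The compound was applied to a strain engineered with DNA damage repair alterations.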
# [15] = NCI Yeast Anticancer Drug Screen. Data for the rad18 strain (AID 177); details: S. cerevisiae rad18 mutant growth inhibition, hits give high values
# How it was run: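 Growth of the mutant yeast strain after compound exposure, normalised to vehicle-only cultures.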
# [16] = at 5.0 µM (retest, dose inferred, filed as 0.5)
# [17] = at 50.0 µM (retest, dose inferred, filed as 5.0)
structure (smiles),measurement,setting,value
NP1(Oc2ccc(F)cc2)=NP(N)(Oc2ccc(F)cc2)=NP(Oc2ccc(F)cc2)(Oc2ccc(F)cc2)=N1 (stereo not drawn),growth inhibition,[1]; at 1.2 µM,-1%
same,growth inhibition,[1]; at 3.7 µM,7%
same,growth inhibition,[1]; at 11.0 µM,74% (active)
same,growth inhibition,[1]; at 33.0 µM,71% (active)
same,growth inhibition,[1]; at 100.0 µM,96% (active)
same,growth inhibition,[2]; at 1.2 µM,-2%
same,growth inhibition,[2]; at 3.7 µM,0%
same,growth inhibition,[2]; at 11.0 µM,20%
same,growth inhibition,[2]; at 33.0 µM,41%
same,growth inhibition,[2]; at 100.0 µM,48%
same,growth inhibition,[3]; at 1.2 µM,-6%
same,growth inhibition,[3]; at 3.7 µM,-2%
same,growth inhibition,[3]; at 11.0 µM,2%
same,growth inhibition,[3]; at 33.0 µM,4%
same,growth inhibition,[3]; at 100.0 µM,1%
same,growth inhibition,[4]; at 1.2 µM,4%
same,growth inhibition,[4]; at 3.7 µM,5%
same,growth inhibition,[4]; [16],21%
same,growth inhibition,[4]; at 11.0 µM,95% (active)
same,growth inhibition,[4]; at 33.0 µM,96% (active)
same,growth inhibition,[4]; [17],64%
same,growth inhibition,[4]; at 50.0 µM,94.8% (active)
same,growth inhibition,[4]; at 100.0 µM,96% (active)
same,growth inhibition,[5]; at 1.2 µM,1%
same,growth inhibition,[5]; at 3.7 µM,3%
same,growth inhibition,[5]; [16],12%
same,growth inhibition,[5]; at 11.0 µM,26%
same,growth inhibition,[5]; at 33.0 µM,28%
same,growth inhibition,[5]; [17],19%
same,growth inhibition,[5]; at 50.0 µM,84.7% (active)
same,growth inhibition,[5]; at 100.0 µM,94% (active)
same,growth inhibition,[6]; at 1.2 µM,-2%
same,growth inhibition,[6]; at 3.7 µM,1%
same,growth inhibition,[6]; at 11.0 µM,6%
same,growth inhibition,[6]; at 33.0 µM,15%
same,growth inhibition,[6]; at 100.0 µM,88% (active)
same,growth inhibition,[7]; [16],1%
same,growth inhibition,[7]; [17],28%
same,growth inhibition,[7]; at 50.0 µM,97.9% (active)
same,growth inhibition,[8]; at 1.2 µM,0%
same,growth inhibition,[8]; at 3.7 µM,-3%
same,growth inhibition,[8]; at 11.0 µM,17%
same,growth inhibition,[8]; at 33.0 µM,53%
same,growth inhibition,[8]; at 100.0 µM,94% (active)
same,growth inhibition,[9]; [16],5%
same,growth inhibition,[9]; [17],54%
same,growth inhibition,[9]; at 50.0 µM,97% (active)
same,growth inhibition,[10]; at 1.2 µM,1%
same,growth inhibition,[10]; at 3.7 µM,-1%
same,growth inhibition,[10]; [16],8%
same,growth inhibition,[10]; at 11.0 µM,53%
same,growth inhibition,[10]; at 33.0 µM,23%
same,growth inhibition,[10]; [17],35%
same,growth inhibition,[10]; at 50.0 µM,87.5% (active)
same,growth inhibition,[10]; at 100.0 µM,96% (active)
same,growth inhibition,[11]; at 1.2 µM,0%
same,growth inhibition,[11]; at 3.7 µM,7%
same,growth inhibition,[11]; at 11.0 µM,-1%
same,growth inhibition,[11]; at 33.0 µM,22%
same,growth inhibition,[11]; at 100.0 µM,50%
same,growth inhibition,[12]; at 1.2 µM,0%
same,growth inhibition,[12]; at 3.7 µM,-2%
same,growth inhibition,[12]; at 11.0 µM,1%
same,growth inhibition,[12]; at 33.0 µM,15%
same,growth inhibition,[12]; at 100.0 µM,84% (active)
same,growth inhibition,[13]; at 1.2 µM,-3%
same,growth inhibition,[13]; at 3.7 µM,0%
same,growth inhibition,[13]; at 11.0 µM,12%
same,growth inhibition,[13]; at 33.0 µM,51%
same,growth inhibition,[13]; at 100.0 µM,95% (active)
same,growth inhibition,[14]; [16],17%
same,growth inhibition,[14]; [17],86% (active)
same,growth inhibition,[14]; at 50.0 µM,88.2% (active)
same,growth inhibition,[15]; at 1.2 µM,-1%
same,growth inhibition,[15]; at 3.7 µM,14%
same,growth inhibition,[15]; at 11.0 µM,63%
same,growth inhibition,[15]; at 33.0 µM,83% (active)
same,growth inhibition,[15]; at 100.0 µM,97% (active)
